Screening results deposited in PubChem BioAssay by several laboratories.
Sampled rows, rich in hits. Any-hit rate of the full collection: about 3.1%.
MBD2 DNA inh – inhibitors of human MBD2 binding to methylated oligonucleotide. Q9UBB5. TR-FRET. inhibition, % at 4.4 µM. actives 0.31% (n = 370,000). AID 686964; in the data active = inhibition above about 13%
UHRF1 binding – UHRF1 methyl-DNA binding inhibition | Q96T88 | UHRF1 binding to methylated oligo, TR-FRET | inhibition, % at 4.4 µM | actives 0.75% (n = 370,000) | AID 687016; in the data active = inhibition above about 21%;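 also: UHRF1 SRA domain binding a hemimethylated CpG hairpin DNA probe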
Target sequence (Q96T88 whole entry, looked up, the tested form may be a part): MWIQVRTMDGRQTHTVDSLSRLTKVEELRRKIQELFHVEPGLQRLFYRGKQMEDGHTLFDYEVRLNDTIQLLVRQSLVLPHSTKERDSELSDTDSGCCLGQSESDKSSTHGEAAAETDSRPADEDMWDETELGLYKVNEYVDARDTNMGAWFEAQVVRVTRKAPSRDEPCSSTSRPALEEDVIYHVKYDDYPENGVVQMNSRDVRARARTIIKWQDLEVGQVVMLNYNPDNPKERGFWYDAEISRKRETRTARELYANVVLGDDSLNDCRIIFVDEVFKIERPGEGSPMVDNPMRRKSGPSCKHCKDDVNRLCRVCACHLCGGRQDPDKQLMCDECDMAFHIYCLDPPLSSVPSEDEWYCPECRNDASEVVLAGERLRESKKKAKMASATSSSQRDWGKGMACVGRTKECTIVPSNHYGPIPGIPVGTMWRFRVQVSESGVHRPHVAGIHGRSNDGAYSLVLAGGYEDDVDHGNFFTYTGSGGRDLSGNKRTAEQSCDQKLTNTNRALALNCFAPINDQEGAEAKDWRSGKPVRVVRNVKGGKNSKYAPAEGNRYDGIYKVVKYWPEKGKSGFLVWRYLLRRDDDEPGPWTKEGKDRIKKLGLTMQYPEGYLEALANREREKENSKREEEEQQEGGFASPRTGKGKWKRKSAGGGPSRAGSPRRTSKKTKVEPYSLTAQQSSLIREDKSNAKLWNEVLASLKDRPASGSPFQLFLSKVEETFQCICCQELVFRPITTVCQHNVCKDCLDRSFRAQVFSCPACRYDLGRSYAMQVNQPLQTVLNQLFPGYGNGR
Neddylation inh – blocks human cullin neddylation. P61081+Q13564. TR-FRET cullin neddylation, biochemical. calls only at 25 µM. actives 0.58% (n = 360,000); in the data active = inhibition above about 36%
Rin1-Abl PPI inh – inhibitors of human Rin1-Abl protein interaction | inhibition, % at 7.35 µM | actives 0.4% (n = 360,000) | AID 588664 | TR-FRET Rin1/Abl binding, biochemical; in the data active = inhibition above about 5%, passing the limit was not always enough
KLK7 zymogen act – activates the human kallikrein-7 zymogen. activation, % at 7 µM. AID 652039. P49862. purified proKLK7, EDANS-DABCYL substrate fluorescence; 100% is mature enzyme control, 0% vehicle. actives 0.9% (n = 370,000);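 active = activation above the mean of all tested compounds plus 3 SD, computed per campaign excluding outliers beyond control limits, cut at about 13% in these data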
LEDGF integ inh – blocks HIV-1 LEDGF/p75-dependent DNA integration; TR-FRET IN-LEDGF/p75 DNA integration, Eu/Cy5; inhibition, % at 3.7 µM; actives 0.64% (n = 370,000);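 active = inhibition above the screen-wide mean plus 3 SD, cut at about 13% in these data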;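 also: signal is the Cy5 over europium emission ratio at 671 and 618 nm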
proKLK7 act conf – confirmation of human kallikrein-7 zymogen activators; actives 68% (n = 3,200); shares compounds with KLK7 zymogen act; activation, % at 7 µM; purified proKLK7, EDANS-DABCYL substrate fluorescence; scaled: vehicle 0, mature enzyme 100; AID 686949;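 active = activation, as change over the incubation, above the mean of all tested compounds plus 3 SD, cut at about 13% in these data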
EDANS-DABCYL int – counter-screen for kallikrein-7 activators: EDANS-DABCYL optical interference; shares compounds with KLK7 zymogen act; EDANS-DABCYL substrate fluorescence interference, no enzyme, 4 h; solvent 0%, active enzyme control 100%; activation, % at 7 µM; actives 80% (n = 3,200);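 active = activation above the all-compound mean plus 3 SD, ignoring values outside control-based bounds, cut at about 4.8% in these data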;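 also: value is the 4 h activation minus the activation read at time zero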
Numbers stand for hits.

For O=C(NC(Cc1ccccc1)C(=O)O)/C(=C\c1ccccc1F)NC(=O)c1ccccc1 (configuration not stated) the results were MBD2 DNA inh inactive, UHRF1 binding inactive, Neddylation inh inactive, Rin1-Abl PPI inh inactive, KLK7 zymogen act inactive and LEDGF integ inh inactive.
`COc1ccc(CNC(=O)CCn2nc(C)c3c(C)n(-c4ccccc4)nc3c2=O)c(OC)c1` gave MBD2 DNA inh inactive, UHRF1 binding inactive, Neddylation inh inactive, Rin1-Abl PPI inh inactive, KLK7 zymogen act inactive and LEDGF integ inh inactive.
CC1CCCC(C)N1CCCNC(=O)c1cc2c(s1)-c1ccccc1OC2 (configuration not stated) was read as MBD2 DNA inh inactive, UHRF1 binding inactive, Neddylation inh inactive, Rin1-Abl PPI inh inactive, KLK7 zymogen act 69, LEDGF integ inh inactive, proKLK7 act conf 62 and EDANS-DABCYL int 63.
CC1CCCCC1NC(=O)CN1C(=O)c2cccc(N)c2C1=O (configuration not stated) was read as MBD2 DNA inh inactive, UHRF1 binding inactive, Rin1-Abl PPI inh inactive, KLK7 zymogen act 34, LEDGF integ inh inactive, proKLK7 act conf 78 and EDANS-DABCYL int 70.
Cc1c(C)c2c(OCC(=O)N[C@@H](Cc3ccccc3)C(=O)O)cc3c(c2oc1=O)CCC(C)(C)O3 was read as MBD2 DNA inh inactive, UHRF1 binding inactive, Rin1-Abl PPI inh inactive, KLK7 zymogen act 55.9, LEDGF integ inh inactive, proKLK7 act conf 58.5 and EDANS-DABCYL int 58.0.
Screening CCCCn1nc2cc(C(=O)NCC3CC3)ccc2c1OCC returned MBD2 DNA inh inactive, UHRF1 binding inactive, Rin1-Abl PPI inh inactive, KLK7 zymogen act 18, LEDGF integ inh inactive, proKLK7 act conf inactive and EDANS-DABCYL int inactive.
COc1cc(C(=O)NCC(=O)N/N=C(/C)c2cccs2)cc(OC)c1OC was read as MBD2 DNA inh inactive, UHRF1 binding inactive, Neddylation inh inactive, Rin1-Abl PPI inh inactive, KLK7 zymogen act inactive and LEDGF integ inh inactive.
`COc1ccc2cc3cc(C(=O)NCc4ccccn4)oc3nc2c1` gave MBD2 DNA inh inactive, UHRF1 binding inactive, Rin1-Abl PPI inh inactive, KLK7 zymogen act 42.1, LEDGF integ inh inactive, proKLK7 act conf inactive and EDANS-DABCYL int inactive.
For CCn1cc(/C=C(\NC(=O)c2ccccc2)C(=O)NCCCn2ccnc2)c2ccccc21 the results were MBD2 DNA inh inactive, UHRF1 binding inactive, Neddylation inh inactive, Rin1-Abl PPI inh inactive, KLK7 zymogen act inactive and LEDGF integ inh inactive.
CCN(CC)CCN1C(=O)c2ccccc2NC1c1cc(OC)c(OC)c(OC)c1 (configuration not stated) was read as MBD2 DNA inh inactive, UHRF1 binding inactive, Rin1-Abl PPI inh inactive, KLK7 zymogen act 99, LEDGF integ inh inactive, proKLK7 act conf 14 and EDANS-DABCYL int 18.
Screening COc1cc2c(cc1OC)C(CSc1ccccc1C(=O)O)=NC(C)(C)C2 returned MBD2 DNA inh inactive, UHRF1 binding inactive, Neddylation inh active, Rin1-Abl PPI inh inactive, KLK7 zymogen act 14, LEDGF integ inh inactive, proKLK7 act conf inactive and EDANS-DABCYL int 5.2.
CC1CCCCN1Cc1c(O)ccc2c(=O)c(-c3ccc(Cl)cc3)coc12 (configuration not stated) was read as MBD2 DNA inh inactive, UHRF1 binding inactive, Rin1-Abl PPI inh inactive, KLK7 zymogen act 17, LEDGF integ inh inactive, proKLK7 act conf 27 and EDANS-DABCYL int 26.
`COc1ccc(-c2cn3cccnc3n2)cc1NC(=O)CC(C)C` gave MBD2 DNA inh inactive, UHRF1 binding inactive, Rin1-Abl PPI inh inactive, KLK7 zymogen act inactive and LEDGF integ inh inactive.
`COc1cc(OC)c(OC)cc1/C=C1/Cc2ccccc2C1=O` gave MBD2 DNA inh inactive, UHRF1 binding inactive, Neddylation inh inactive, Rin1-Abl PPI inh inactive, KLK7 zymogen act 21, LEDGF integ inh inactive, proKLK7 act conf 92 and EDANS-DABCYL int 90.
O=C(CCc1nnc2ccc(NCc3ccco3)nn12)Nc1cccc(F)c1 was read as MBD2 DNA inh inactive, UHRF1 binding inactive, Neddylation inh inactive, Rin1-Abl PPI inh inactive, KLK7 zymogen act inactive and LEDGF integ inh inactive.
For O=C(NCc1ccco1)c1cc2cc3ccc(Cl)cc3nc2o1 the results were MBD2 DNA inh inactive, UHRF1 binding inactive, Neddylation inh inactive, Rin1-Abl PPI inh inactive, KLK7 zymogen act inactive and LEDGF integ inh inactive.
Screening Cc1ccc2nc(-c3ccc(SCC(=O)O)nc3)[nH]c2c1 returned MBD2 DNA inh inactive, UHRF1 binding inactive, Rin1-Abl PPI inh inactive, KLK7 zymogen act 16, LEDGF integ inh inactive, proKLK7 act conf 23 and EDANS-DABCYL int 27.
For CC1(C)NC(=O)N(CC(=O)OCC(=O)NC(=O)c2ccccc2)C1=O the results were MBD2 DNA inh inactive, UHRF1 binding inactive, Neddylation inh inactive, Rin1-Abl PPI inh inactive, KLK7 zymogen act inactive and LEDGF integ inh inactive.
Screening CS(=O)(=O)c1ccc(C(=O)NNC(=O)c2ccccc2-n2cccc2)cc1 returned MBD2 DNA inh inactive, UHRF1 binding inactive, Neddylation inh inactive, Rin1-Abl PPI inh inactive, KLK7 zymogen act inactive and LEDGF integ inh inactive.
`Cn1c(N)nc2nc(CCc3ccccc3)c(=O)[nH]c2c1=O` gave MBD2 DNA inh inactive, UHRF1 binding inactive, Rin1-Abl PPI inh inactive, KLK7 zymogen act 13, LEDGF integ inh inactive, proKLK7 act conf 34 and EDANS-DABCYL int 30.
For COc1ccccc1Oc1c(C)oc2cc(OC(=O)c3ccco3)ccc2c1=O the results were MBD2 DNA inh inactive, UHRF1 binding inactive, Rin1-Abl PPI inh inactive, KLK7 zymogen act 131, LEDGF integ inh inactive, proKLK7 act conf 785 and EDANS-DABCYL int 792.
`O=C(COC(=O)CCC(=O)c1ccc(F)cc1)Nc1ccc(Cl)cn1` gave MBD2 DNA inh inactive, UHRF1 binding inactive, Neddylation inh inactive, Rin1-Abl PPI inh inactive, KLK7 zymogen act inactive and LEDGF integ inh inactive.
CCN(CC)S(=O)(=O)c1ccc(OC)c(NC(=O)CC2CCCC2)c1 was read as MBD2 DNA inh inactive, UHRF1 binding inactive, Neddylation inh inactive, Rin1-Abl PPI inh inactive, KLK7 zymogen act inactive and LEDGF integ inh inactive.
`CC(OC(=O)c1ccccc1NCCO)C(=O)NCC(=O)Nc1ccc(F)c(F)c1F` (configuration not stated) gave MBD2 DNA inh inactive, UHRF1 binding inactive, Rin1-Abl PPI inh inactive, KLK7 zymogen act 25.3, LEDGF integ inh inactive, proKLK7 act conf 82.7 and EDANS-DABCYL int 73.7.
`Cc1ccc(/C=C/c2nc3ccccc3[nH]2)o1` gave MBD2 DNA inh inactive, UHRF1 binding inactive, Rin1-Abl PPI inh inactive, KLK7 zymogen act 21, LEDGF integ inh inactive, proKLK7 act conf 31 and EDANS-DABCYL int 30.
Screening COc1ccc(-c2nc3c(C(=O)NCCN(C)C)cccc3c3ccccc23)cc1 returned MBD2 DNA inh inactive, UHRF1 binding inactive, Neddylation inh inactive, Rin1-Abl PPI inh inactive, KLK7 zymogen act inactive and LEDGF integ inh inactive.
